Results as given in PubChem BioAssay (NCATS).
Unmarked numbers belong to inactive results. The source made the active and inactive calls. Calls follow the shape of the dose curve; as a rule, active = well fitted activation curve with a large enough effect; inconclusive = small, poorly fitted or top-dose-only effect; inactive = flat fitted curve, though single readings scatter.

Test: Confirmation and Secondary Assay for Modulators of Hemoglobin Beta Chain Splicing at IVS2 654 locus (AID 910);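 also: HeLa cells stably carrying EGFP split by mutant beta-globin IVS2-654 intron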;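 also: potency of activators that raise GFP signal by restoring correct splicing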; as to activation (splicing correction): % of control where 0% means no effect
Conditions: HeLa EGFP-654 splicing reporter, GFP fluorescence, 48 h; series mostly up to 46.1 µM; activation (splicing correction): at the top concentration
Excerpt: NIH Chemical Genomics Center [NCGC] NIH Molecular Libraries Screening Centers Network [MLSCN] MLSCN Grant: 1 X01 MH080684-01 PI Name: Dr. Ryszard Kole NCGC Assay Overview: Modulation of Alternative Splicing as Therapy Abnormal splicing is associated with a number of diseases, including cancer and genetic diseases such as cystic fibrosis, muscular dystrophy and beta-thalassemia. Alteration of disease associated splicing patterns provides a promising target for treatment. […] Mutations in the second intron of the b-globin gene at positions 654 or 705 are clinically relevant and cause mis-splicing which results in an out of frame gene product. […] EGFP-654 HeLa Cells as screen system. HeLa cell lines were stably transfected with a construct in which the EGFP (enhanced green fluorescent protein) cDNA was interrupted by the second intron of the beta-globin gene (IVS2-654). The ISV2 intron contains mutations which cause mis-splicing of EGFP and premature termination of EGFP which results in a nonfluorescent protein product. […] Expression of the transgene was driven by the CMV promoter. We concluded that a low molecular weight compound, which restored correct splicing of intron 2 would also generate functional EGFP protein, resulting in a fluorescent signal. Thus, the HeLa cells that express the EGFP-654 construct can be used for high throughput screening of a chemical library.
NCGC Assay Protocol Summary: Confirmatory Screening. Freshly thawed HeLa EGFP-654 cells were seeded in 5 ul of optimem media (Invitrogen) containing 2 % fetal calf serum (Hyclone) and 1x penicillin/streptomycin (Invitrogen) at a concentration of 500 cells per well in 1536-well plates. Cells were incubated overnight at 37C in 5% CO2. The next day, cells were treated with DMSO, 500 nM antisense ISV2 654 PNA control oligo, or library compound and allowed to grow at 37C in 5% CO2 for 2 days. The PNA oligo blocked the mutation site in the intron and allowed proper (wild type) splicing to occur, resulting in full length EGFP expression and also allowed for optimization of the assay parameters. Plates were read in the Acumen Explorer (TTP Labtech) using 488 nm laser excitation and 500-520 nm emission PMT filter in a 1 x 8 uM capture mode. Fluorescnet objects ranging in size from 5 to 250 uM were measured and the total peak GFP intensity for each well was used for data analysis. Keywords: Thalassemia, beta-thalassemia, beta-globin, EGFP, ISV2 654, ISV2 705, SSO, PNA, antisense, splicing, MLSMR, MLSCN, NIH Roadmap, qHTS, NCGC
Potency is read from the fitted curve at half-maximal effect.

| SMILES | activation (splicing correction) | Potency |
| --- | --- | --- |
| NC(=O)CC[C@H](N)C(=O)O | -0.177% [at 38.3 µM] | – |
| O=C(O)C1=CC(=C(c2ccc(O)c(C(=O)O)c2)c2ccc(O)c(C(=O)O)c2)C=CC1=O | 4.12% [at 38.3 µM] | – |
| O=C(O)c1cc2cc(F)ccc2[nH]1 | 0.767% [at 38.3 µM] | – |
| NC(N)=NC(N)=Nc1ccccc1 | -0.186% [at 38.3 µM] | – |
| NCCCCN | -0.174% [at 38.3 µM] | – |
| O=[N+]([O-])c1cccc2cn[nH]c12 | 3.26% | – |
| c1ccc(C2CN3CCSC3=N2)cc1 (stereo unspecified) | 8.07% | – |
| CCSC(=N)N | 5.39% | – |
| CC(=O)NCCc1c[nH]c2ccc(O)cc12 | 4.39% | – |
| CC1=C(/C=C/C(C)=C/C=C/C(C)=C\C(=O)O)C(C)(C)CCC1 | -2.97% | – |
| OC[C@H]1O[C@@H](n2cnc3cncnc32)[C@H](O)[C@@H]1O | – | 1260 nM (active) |
| O=C(O)c1cccnc1C(=O)O | 7.72% | – |
| CCCn1c(=O)c2[nH]c(C3CCCC3)nc2n(CCC)c1=O | -0.33% [at 38.3 µM] | – |
| O=C(O)/C=C/c1ccc(O)c(O)c1 | 1.38% [at 38.3 µM] | – |
| O=C1OC(=O)C2C3CCC(O3)C12 (stereo unspecified) | 2.3% [at 38.3 µM] | – |
| O=C(O)C1=CCCNC1 | -2.28% [at 38.3 µM] | – |

| SMILES | activation (splicing correction) | Potency |
| --- | --- | --- |
| O=C(O)c1ccccc1Nc1ccccc1 | 9.04% | – |
| NCCCCN=C(N)N | 1.22% | – |
| C=C(C)C1CC=C(C(=O)O)CC1 (stereo unspecified) | 1.18% | – |
| CN1C2CCC1CC(OC(c1ccccc1)c1ccccc1)C2 (stereo unspecified) | 0.315% | – |
| NC1CONC1=O (stereo unspecified) | 6.29% | – |
| Cn1c(=O)c2[nH]c(C3CCCC3)nc2n(C)c1=O | 5.12% | – |
| O=[N+]([O-])c1cccc2c(Br)[nH]nc12 | 1.31% | – |
| CC(C)NC[C@H](O)COc1ccc(CC(N)=O)cc1 | 7.48% | – |
| N=C(N)SCCN | 1.05% | – |
| CN(C)CCC(c1ccc(Br)cc1)c1ccccn1 (stereo unspecified) | 7.12% | – |
| NC/C=C\C(=O)O | 2.8% [at 38.3 µM] | – |
| Cn1c(=O)[nH]c2ncn(C)c2c1=O | -0.82% [at 38.3 µM] | – |
| NC1(C(=O)O)CC1 | 2.42% [at 38.3 µM] | – |
| O=C(O)C1=CCNCC1 | 1.32% [at 38.3 µM] | – |
| CC(C)Cn1c(=O)n(C)c(=O)c2[nH]cnc21 | – | inactive |
